Most compounds without a hit are left out; they make up all but 12% or so of the library.
AmpC inh detg: qHTS Inhibitors of AmpC Beta-Lactamase (assay with detergent). AmpC hydrolysis of nitrocefin, absorbance 480 nm, 0.01% Triton. P00811. Potency, µM (titrated, usually from 114 µM), hits mostly inhibitors. actives 0.041% (n = 370,000); note: nearly all actives have a fitted effect of over 25% in size
Target sequence (P00811 whole entry, looked up): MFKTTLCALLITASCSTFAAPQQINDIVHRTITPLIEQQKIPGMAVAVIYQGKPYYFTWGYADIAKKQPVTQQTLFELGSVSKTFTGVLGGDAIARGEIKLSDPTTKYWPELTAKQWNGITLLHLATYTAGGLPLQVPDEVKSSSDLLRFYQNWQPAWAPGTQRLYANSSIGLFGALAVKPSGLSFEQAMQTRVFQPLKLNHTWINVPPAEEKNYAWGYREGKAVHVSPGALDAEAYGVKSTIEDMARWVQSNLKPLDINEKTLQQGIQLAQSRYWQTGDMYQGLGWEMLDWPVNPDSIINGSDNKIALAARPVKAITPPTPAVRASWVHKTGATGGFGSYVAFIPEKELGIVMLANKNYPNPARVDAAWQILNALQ
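20 mM phosphate pH 7.0 + 0.01% (detergent screen) or 0.0001% Triton X-100; 5.3 nM AmpC reagent; cpd preinc 15 min RT; nitrocefin (800 uM stock) to start; A480 q20 s × 4 min; Activity was normalised to no-enzyme and no-compound control wells.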
Sm TGR block: qHTS Assay for the Inhibitors of Schistosoma Mansoni Peroxiredoxins | Potency, µM (top dose mostly 114 µM), usual class: inhibitors | actives 3% (n = 360,000) | Schistosoma mansoni thioredoxin glutathione reductase (TGR), Q962Y6 | purified TGR, DTNB reduction, TNB absorbance 405 nm | AID 485364, 2010; note: nearly all actives have a fitted effect of over 60% in size
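TGR 20 nM + NADPH 100 uM (dispensed conc.), cpd preinc 15 min RT; start with NADPH (500 uM addition) then DTNB (15 mM addition). Kinetic TNB absorbance, 405 nm filter. Four-parameter Hill fit across titration.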
Pf growth 48h: Primary qHTS for delayed death inhibitors of the malarial parasite plastid, 48 hour incubation; P. falciparum luciferase growth in erythrocytes, 48 h; AID 504832, 2011; actives 5.9% (n = 310,000); Potency, µM (top dose mostly 28.7 µM), actives largely listed as inhibitors
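Growth was read as firefly luciferase luminescence after a 48 h, 37 C, 5% CO2 exposure of compounds to reporter-bearing P. falciparum cultures (0.1% parasitemia, 2% hematocrit final) in Albumax-supplemented RPMI 1640.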
Pf growth 96h: Primary qHTS for delayed death inhibitors of the malarial parasite plastid, 96 hour incubation. P. falciparum luciferase reporter growth, 96 h. Potency, µM (highest dose often 28.7 µM), hits mostly inhibitors. actives 6.9% (n = 320,000). AID 504834, 2011
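P. falciparum expressing integrated firefly luciferase grown in erythrocytes (2% hematocrit, 0.05% parasitemia final) with compounds for 96 hours at 37 C, 5% CO2. Growth inhibition read as loss of luminescence after adding luciferase detection reagent.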
AmpC inh no detg: qHTS Inhibitors of AmpC Beta-Lactamase (assay without detergent); AID 485341, 2010; AmpC nitrocefin hydrolysis, absorbance 480 nm, 0.0001% Triton; P00811; Potency, µM (series often up to 57.1 µM), hits mostly inhibitors; actives 0.52% (n = 330,000); note: nearly all actives have a fitted effect of over 20% in size
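20 mM phosphate pH 7.0 + 0.01% (detergent screen) or 0.0001% Triton X-100; 5.3 nM AmpC reagent; cpd preinc 15 min RT; nitrocefin (800 uM stock) to start; A480 q20 s × 4 min; Activity was normalised to no-enzyme and no-compound control wells.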
SARS PLP yeast: qHTS of Yeast-based Assay for SARS-CoV PLP; S. cerevisiae expressing SARS-CoV PLpro, growth rescue; Potency, µM (top dose mostly 32.9 µM), hits mostly activators; actives 0.19% (n = 330,000); AID 485353, 2010; calls by dose curve; note: nearly all actives have a fitted effect of over 55% in size
Large screens that a line does not name were inactive; ! = not active in a repeat. Unless noted, calls come from the whole dose curve; as a rule, active = well fitted curve in the direction sought with a large enough effect; inconclusive = small, poorly fitted or top-dose-only effect, or another doubt; inactive = no such curve, though single readings can be large; an effect the other way counts as inactive or inconclusive.

CCc1nn(CC(=O)NCCCc2ccccc2)c(=O)c2cc3ccccc3n12	none (no result: Pf growth 48h, Pf growth 96h, AmpC inh no detg, SARS PLP yeast)
CCOc1ccc(C(C)=O)cc1CN1C(=O)c2ccccc2S1(=O)=O	Sm TGR block 35µM
Cc1cc(=O)[nH]c(N/N=C/C2=C(N3CCOCC3)C(=C\c3ccc(Cl)cc3)/CC2)n1	Sm TGR block 25µM, Pf growth 48h inconclusive, Pf growth 96h inconclusive
Cc1ccc(-c2nc3ccccc3[nH]2)cc1NC(=O)c1ccco1	Pf growth 96h inconclusive
COc1ccccc1NS(=O)(=O)c1cc(NC(=O)c2ccco2)ccc1N1CCOCC1	Pf growth 48h inconclusive, Pf growth 96h 10.4µM
N#Cc1cn(Cc2cccc(Cl)c2)c2ccccc12	Pf growth 48h 9.3µM
COc1ccc(CCN2CC(C(=O)Nc3ccc(S(C)(=O)=O)cc3)CC2=O)cc1OC (stereo not given)	Pf growth 96h inconclusive
Cc1ccc(C)c(OCCn2cc(/C=C(\C#N)C(=O)NCC3CCCO3)c3ccccc32)c1 (stereo not given)	Pf growth 48h 2.6µM, Pf growth 96h 1.7µM
CCOc1ccccc1C(=O)N1CC(=O)Nc2ccc(Cl)cc2C1c1ccccc1 (stereo not given)	none (no result: Pf growth 48h, Pf growth 96h, AmpC inh no detg, SARS PLP yeast)
CCCCCCCC/C=C\CCCCCCCCN	none (no result: AmpC inh detg, Sm TGR block, AmpC inh no detg, SARS PLP yeast)
CN1[C@@H](CC(=O)c2ccccc2)CCC[C@H]1C[C@H](O)c1ccccc1	Pf growth 48h 13µM, Pf growth 96h 17µM!
Cc1ccc(Cn2nnnc2CN2CCC(n3nnc4cc(C)ccc43)CC2)cc1	Pf growth 48h inconclusive, Pf growth 96h 13µM
CC(C)Cn1c(CCCNC(=O)c2ccco2)nc2ccccc21	none
COc1ccc(C2C(=O)N(C3CCCCCC3)CC(=O)N2CCc2ccccc2)cc1 (stereo not given)	none (no result: Pf growth 48h, Pf growth 96h, AmpC inh no detg, SARS PLP yeast)
Cc1ccc(S(=O)(=O)N2CCN(C(=O)COC(=O)CCOc3ccc(C(C)(C)C)cc3)CC2)cc1	none
C=CCSc1ncccc1C(=O)NCc1ccccc1	Pf growth 96h 12µM
CCOC(=O)N1CCC2(CC1)C(C#N)=C(N)OC1=C2C(=O)CC(C)C1 (stereo not given)	Pf growth 96h 6.6µM
Cc1ccc(Cn2nc(C)c(C(=O)N3CCN(S(=O)(=O)/C=C/c4ccccc4)CC3)c2C)cc1	Pf growth 48h 6.6µM, Pf growth 96h 3.3µM
CC(C)(C)C(=O)Nc1ccccc1C(=O)Nc1cc(Cl)ccc1Cl	Pf growth 48h 12µM, Pf growth 96h 4.1µM
CCOC(=O)C(C)N1N=C(/C=C/c2ccc(OC)cc2)CCC1=O (stereo not given)	Pf growth 96h inconclusive
Oc1ccccc1-c1cc(C(F)(F)F)[nH]n1	Pf growth 48h inconclusive, Pf growth 96h 9.3µM
CCOC(=O)C1CCN(S(=O)(=O)c2cn(C)cn2)CC1	none
CC(NC(=O)C(=O)N1CCOCC1)C(c1cccs1)N1CCN(c2ccccc2)CC1 (stereo not given)	Pf growth 96h inconclusive
CCC(NC(C)C)C(O)c1ccc(O)c(O)c1 (stereo not given)	Sm TGR block inconclusive, Pf growth 48h inconclusive, Pf growth 96h inconclusive
Cc1cc(C)nc(N/N=C/C2=C(N3CCOCC3)C(=C/c3ccccc3)/CC2)n1	Sm TGR block inconclusive, Pf growth 48h inconclusive, Pf growth 96h inconclusive
O=C(O)C1CCCN(S(=O)(=O)Cc2ccccc2)C1 (stereo not given)	Pf growth 96h 2.3µM
CCOC(=O)/C(C#N)=C\c1cn(C)c2ccccc12	none
O=C(N/N=C/c1cnc(N2CCCCC2)s1)c1ccc(C(F)(F)F)cc1	Pf growth 48h 3.3µM, Pf growth 96h inconclusive
O=C(/C=C/c1ccco1)N1CCN(S(=O)(=O)/C=C/c2ccccc2)CC1	Sm TGR block 13µM, Pf growth 48h inconclusive, Pf growth 96h inconclusive
O=C(Nc1cccc(-c2nc3ccccc3[nH]2)c1)c1cccc(NC(=O)c2ccco2)c1	AmpC inh detg inconclusive, Pf growth 48h inconclusive, AmpC inh no detg 3.16µM (no result: Pf growth 96h)
O=C(NC(NC1CCS(=O)(=O)C1)C(=O)c1ccccc1)c1ccc(Cl)cc1 (stereo not given)	Pf growth 48h inconclusive, Pf growth 96h inconclusive
CCn1c(=O)c2cc(C(=O)N(C)c3ccc(OC)cc3OC)sc2c2ccccc21	Pf growth 48h inconclusive, Pf growth 96h 10µM
COc1ccc(-c2csc(NC(=O)c3ccccc3NS(=O)(=O)c3ccc(C)cc3)n2)cc1	none
O=C(O)c1ccccc1N/N=C/C1=C(N2CCOCC2)C(=C\c2ccccc2)/CC1	AmpC inh detg inconclusive, Sm TGR block 16µM, Pf growth 48h 10µM, Pf growth 96h inconclusive
Cc1ccc(NC(=O)C2CCN(c3nc4ccccc4[nH]3)CC2)c(C)c1	none (no result: Pf growth 48h, Pf growth 96h, AmpC inh no detg, SARS PLP yeast)
O=C(CCc1nnc(-c2ccc(-c3ccccc3)cc2)o1)N1CCCCC1	Pf growth 48h inconclusive
CC[C@H](NC(C)C)[C@H](O)c1ccc(O)c2[nH]c(=O)ccc12	Pf growth 96h 0.24µM (no result: AmpC inh detg, Sm TGR block, AmpC inh no detg, SARS PLP yeast)
COc1ccc(NC(=O)c2c(OC)cccc2OC)c(OC)c1	Sm TGR block inconclusive, Pf growth 48h 4.7µM, Pf growth 96h inconclusive
Cn1c(=O)c2cc(S(=O)(=O)NC(C(=O)Nc3cccc(F)c3)c3ccccc3)ccc2n(C)c1=O (stereo not given)	Pf growth 96h inconclusive (no result: Pf growth 48h)
NNC(=O)CNC(c1ccccc1)c1cc(Br)ccc1NC(=O)CCN1CCOCC1 (stereo not given)	Sm TGR block 17.8µM, Pf growth 48h 11.7µM, Pf growth 96h 9.28µM
O=C(CNC(=O)c1ccc(F)cc1)N/N=C/c1cc(Br)ccc1OCc1ccccc1	Pf growth 96h inconclusive, AmpC inh no detg inconclusive
CCC(C)Sc1oc(-c2ccco2)nc1S(=O)(=O)c1ccc(Cl)cc1 (stereo not given)	none (no result: Pf growth 48h, Pf growth 96h, AmpC inh no detg, SARS PLP yeast)
Cc1cccc(OCC(=O)NC(C)C(=O)N/N=C/c2c(OCc3ccccc3)ccc3ccccc23)c1 (stereo not given)	Pf growth 48h 6.6µM (no result: Pf growth 96h)
NNC(=O)CNC(c1ccccc1)c1cc(Br)ccc1NC(=O)c1ccccc1Br (stereo not given)	Pf growth 48h 8.28µM
Cc1ccc(/C=C/C(=O)N2CCN(S(=O)(=O)/C=C/c3ccccc3)CC2)o1	Sm TGR block 14µM, Pf growth 96h 5.9µM
CC1CN(c2ncc(/C=N/NC(=O)c3ccccc3O)s2)CC(C)O1 (stereo not given)	Pf growth 48h inconclusive, Pf growth 96h inconclusive
Cc1cnc(NC(=O)CC2OC(=O)c3ccccc32)s1 (stereo not given)	none
Cc1ccc(NC(=S)NC2CC3CCCC(C2)N3Cc2ccco2)cc1 (stereo not given)	Pf growth 48h inconclusive (no result: Sm TGR block)

High-throughput results from PubChem BioAssay.
